The structures appear in SMILES notation. Activity calls are given as the source filed them.

The nature of assay [1]: binders of probe aFSTL3 on microarray, primary screen, stem cell growth factor project, biochemical, small-molecule microarray, fluorescence 635/667 (AID 1064).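 Note: measures binding of the biotinylated anti-FSTL3 antibody to printed compounds.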 The note with it: higher = more signal.
The nature of assay [2]: binders from COS7 lysate, DM2A8 probe, primary screen, torsin A project, cell lysate, small-molecule microarray, fluorescence 635/667 (AID 1065). The note with it: higher = more signal, COS7 lysate expressing mutant human TOR1A.
Assay [3] in a line: binders of probe aFGF2 on microarray, primary screen, stem cell growth factor project, biochemical, small-molecule microarray, fluorescence 635/667 (AID 1067).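 Note: measures binding of biotinylated aFGF2 protein to printed compounds on slides; z-score merges feature fluorescence and signal-to-noise across triplicate slides.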 The note with it: higher = more signal.
A short description of assay [4]: binders of probe aFGF10 on microarray, primary screen, stem cell growth factor project, biochemical, small-molecule microarray, fluorescence 635/667 (AID 1071).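 Note: score merges 667 nm spot intensity and signal to noise from triplicate slides.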 The note with it: higher = more signal.
For assay [5], the target named is Neurogenic locus notch homolog protein 2 (Homo sapiens) (UniProt Q04721). Nature of the assay: Notch2 binders on small-molecule microarrays, primary screen, biochemical, small-molecule microarray, 635 nm fluorescence, stem cell growth factors (AID 1073). The note with it: Notch2 binding, higher = more signal.
Assay [6] has as its target Pro-neuregulin-1, membrane-bound isoform (Homo sapiens) (UniProt Q02297). Briefly: NRG1 binders on small-molecule microarrays, primary screen, psychiatric disease protein project, biochemical, small-molecule microarray, fluorescence 635/667 (AID 1075).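 Note: score combines 667 nm spot fluorescence with signal to noise.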 The note with it: NRG1 binding, 635 nm fluorescence, higher = more signal.
In assay [7] the test system is Neuregulin-1 EGF-like domain. Nature of the assay: binders of neuregulin-1 EGF-like domain, primary screen, biochemical, small-molecule microarray, 635 nm fluorescence (AID 1081).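 Note: binding of the protein to compounds printed on small-molecule microarray slides.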 The note with it: small-molecule microarray binding, higher = more signal.
The nature of assay [8]: FRG1 promoter luciferase signal modulators, primary screen, FRG1 inhibition for FSHD, cell-based, C2C12 myotubes, firefly/Renilla luciferase, luminescence (AID 1084). The note with it: higher = more signal, called active from +8 up or from −8 down.
The nature of assay [9]: binders of probe aFST on microarray, primary screen, stem cell growth factor project, biochemical, small-molecule microarray, fluorescence 635/667 (AID 1086).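 Note: score merges 667 nm fluorescence with signal-to-noise of each printed compound spot.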 The note with it: higher = more signal.
A short description of assay [10]: binders of probe aHhip on microarray, primary screen, stem cell growth factor project, biochemical, small-molecule microarray, fluorescence 635/667 (AID 1087).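 Note: score merges spot fluorescence at 667nm with spot signal to noise ratio.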 The note with it: higher = more signal.
Assay [11] deals with PRMT1 (protein arginine N-methyltransferase 1). Nature of the assay: PRMT1 binders on small-molecule microarrays, primary screen, biochemical, small-molecule microarray, 635 nm fluorescence (AID 1088).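 Note: binding of Prmt1 protein to compounds spotted on small-molecule microarray slides.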 The note with it: small-molecule microarray binding, higher = more signal.
Assay [12] in a line: yeast growth modulation, basal conditions, primary screen, YJM789 clinical isolate, OD600, 24 h (AID 1089).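 Note: growth of clinical yeast isolate S. cerevisiae YJM 789 seeded 1000 cells per well; test concentration not given here.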 The note with it: S. cerevisiae YJM789 growth, higher = more signal, called active from +8 up or from −8 down.
Assay [13] is described as follows: fission yeast growth modulation, primary screen, strain 972, OD600, 24 h, no modulator (AID 1090).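 Note: basal condition with compound alone and no growth modifier present; test concentration not given here.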 The note with it: S. pombe 972 growth, higher = more signal, called active from +8 up or from −8 down.
Assay [14] in a line: S. cerevisiae growth modulation with rapamycin, primary screen, strain BY4716, OD600, 96 h (AID 1091). Note: test concentration not given here. The note with it: higher = more signal, called active from +8 up or from −8 down.
In assay [15] the target is Torsin-1A-interacting protein 2 (Homo sapiens) (UniProt Q8NFQ8). Briefly: LULL1 binders on small-molecule microarray, primary screen, cell lysate, human LULL1 lysate, 635/667 nm fluorescence (AID 1092).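 Note: probe is lysate of COS7 cells overexpressing human LULL1; score merges per-feature 667 nm fluorescence with signal-to-noise.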 The note with it: hLULL1 lysate binding, 635 nm fluorescence, higher = more signal.
Sequence of Torsin-1A-interacting protein 2 (Homo sapiens) (Q8NFQ8 whole entry, looked up): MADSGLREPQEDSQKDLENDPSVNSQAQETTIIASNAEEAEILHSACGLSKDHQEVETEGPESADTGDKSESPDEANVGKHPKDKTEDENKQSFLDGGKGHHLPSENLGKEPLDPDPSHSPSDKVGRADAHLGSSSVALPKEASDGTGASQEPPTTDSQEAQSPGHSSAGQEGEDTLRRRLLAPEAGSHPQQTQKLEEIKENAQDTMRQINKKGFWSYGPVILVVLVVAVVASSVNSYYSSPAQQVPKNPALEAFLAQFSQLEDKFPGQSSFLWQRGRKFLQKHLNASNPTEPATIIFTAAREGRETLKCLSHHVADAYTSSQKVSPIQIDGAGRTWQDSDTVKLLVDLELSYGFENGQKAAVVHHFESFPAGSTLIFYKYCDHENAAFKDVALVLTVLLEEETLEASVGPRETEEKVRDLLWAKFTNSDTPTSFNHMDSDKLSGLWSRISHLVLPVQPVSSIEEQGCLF
A short description of assay [16]: E. coli growth modulation, two-sided OD650, primary screen, E. coli filamentation project, strain DRC41, 24 h (AID 1093).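 Note: MC1000 strain lacking acrAB efflux and sulA so SOS filamentation is blocked; test concentration not given here.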 The note with it: OD650, 24 h, higher = more signal, called active from +8 up or from −8 down.
Assay [17] can be described thus: small-molecule microarray binders of probe aLefty2, primary screen, biochemical, biotinylated probe, 635/667 nm fluorescence (AID 1094).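 Note: score merges spot fluorescence near 667 nm with spot signal-to-noise ratio.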 The note with it: higher = more signal.
Assay [18] deals with Noggin (protein binding on small-molecule microarray). Briefly: Noggin binders on small-molecule microarray, primary screen, biochemical, 635/667 nm fluorescence (AID 1095).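 Note: score merges 667 nm feature fluorescence with signal to noise over triplicate slides.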 The note with it: 635 nm fluorescence, higher = more signal.
Assay [19] deals with Neurogenic locus notch homolog protein 3 (Homo sapiens) (UniProt Q9UM47). Nature of the assay: NOTCH3 binders on small-molecule microarray, primary screen, biochemical, 635/667 nm fluorescence (AID 1096). The note with it: NOTCH3 binding, 635 nm fluorescence, higher = more signal.
Sequence of Neurogenic locus notch homolog protein 3 (Homo sapiens) (Q9UM47 whole entry, looked up): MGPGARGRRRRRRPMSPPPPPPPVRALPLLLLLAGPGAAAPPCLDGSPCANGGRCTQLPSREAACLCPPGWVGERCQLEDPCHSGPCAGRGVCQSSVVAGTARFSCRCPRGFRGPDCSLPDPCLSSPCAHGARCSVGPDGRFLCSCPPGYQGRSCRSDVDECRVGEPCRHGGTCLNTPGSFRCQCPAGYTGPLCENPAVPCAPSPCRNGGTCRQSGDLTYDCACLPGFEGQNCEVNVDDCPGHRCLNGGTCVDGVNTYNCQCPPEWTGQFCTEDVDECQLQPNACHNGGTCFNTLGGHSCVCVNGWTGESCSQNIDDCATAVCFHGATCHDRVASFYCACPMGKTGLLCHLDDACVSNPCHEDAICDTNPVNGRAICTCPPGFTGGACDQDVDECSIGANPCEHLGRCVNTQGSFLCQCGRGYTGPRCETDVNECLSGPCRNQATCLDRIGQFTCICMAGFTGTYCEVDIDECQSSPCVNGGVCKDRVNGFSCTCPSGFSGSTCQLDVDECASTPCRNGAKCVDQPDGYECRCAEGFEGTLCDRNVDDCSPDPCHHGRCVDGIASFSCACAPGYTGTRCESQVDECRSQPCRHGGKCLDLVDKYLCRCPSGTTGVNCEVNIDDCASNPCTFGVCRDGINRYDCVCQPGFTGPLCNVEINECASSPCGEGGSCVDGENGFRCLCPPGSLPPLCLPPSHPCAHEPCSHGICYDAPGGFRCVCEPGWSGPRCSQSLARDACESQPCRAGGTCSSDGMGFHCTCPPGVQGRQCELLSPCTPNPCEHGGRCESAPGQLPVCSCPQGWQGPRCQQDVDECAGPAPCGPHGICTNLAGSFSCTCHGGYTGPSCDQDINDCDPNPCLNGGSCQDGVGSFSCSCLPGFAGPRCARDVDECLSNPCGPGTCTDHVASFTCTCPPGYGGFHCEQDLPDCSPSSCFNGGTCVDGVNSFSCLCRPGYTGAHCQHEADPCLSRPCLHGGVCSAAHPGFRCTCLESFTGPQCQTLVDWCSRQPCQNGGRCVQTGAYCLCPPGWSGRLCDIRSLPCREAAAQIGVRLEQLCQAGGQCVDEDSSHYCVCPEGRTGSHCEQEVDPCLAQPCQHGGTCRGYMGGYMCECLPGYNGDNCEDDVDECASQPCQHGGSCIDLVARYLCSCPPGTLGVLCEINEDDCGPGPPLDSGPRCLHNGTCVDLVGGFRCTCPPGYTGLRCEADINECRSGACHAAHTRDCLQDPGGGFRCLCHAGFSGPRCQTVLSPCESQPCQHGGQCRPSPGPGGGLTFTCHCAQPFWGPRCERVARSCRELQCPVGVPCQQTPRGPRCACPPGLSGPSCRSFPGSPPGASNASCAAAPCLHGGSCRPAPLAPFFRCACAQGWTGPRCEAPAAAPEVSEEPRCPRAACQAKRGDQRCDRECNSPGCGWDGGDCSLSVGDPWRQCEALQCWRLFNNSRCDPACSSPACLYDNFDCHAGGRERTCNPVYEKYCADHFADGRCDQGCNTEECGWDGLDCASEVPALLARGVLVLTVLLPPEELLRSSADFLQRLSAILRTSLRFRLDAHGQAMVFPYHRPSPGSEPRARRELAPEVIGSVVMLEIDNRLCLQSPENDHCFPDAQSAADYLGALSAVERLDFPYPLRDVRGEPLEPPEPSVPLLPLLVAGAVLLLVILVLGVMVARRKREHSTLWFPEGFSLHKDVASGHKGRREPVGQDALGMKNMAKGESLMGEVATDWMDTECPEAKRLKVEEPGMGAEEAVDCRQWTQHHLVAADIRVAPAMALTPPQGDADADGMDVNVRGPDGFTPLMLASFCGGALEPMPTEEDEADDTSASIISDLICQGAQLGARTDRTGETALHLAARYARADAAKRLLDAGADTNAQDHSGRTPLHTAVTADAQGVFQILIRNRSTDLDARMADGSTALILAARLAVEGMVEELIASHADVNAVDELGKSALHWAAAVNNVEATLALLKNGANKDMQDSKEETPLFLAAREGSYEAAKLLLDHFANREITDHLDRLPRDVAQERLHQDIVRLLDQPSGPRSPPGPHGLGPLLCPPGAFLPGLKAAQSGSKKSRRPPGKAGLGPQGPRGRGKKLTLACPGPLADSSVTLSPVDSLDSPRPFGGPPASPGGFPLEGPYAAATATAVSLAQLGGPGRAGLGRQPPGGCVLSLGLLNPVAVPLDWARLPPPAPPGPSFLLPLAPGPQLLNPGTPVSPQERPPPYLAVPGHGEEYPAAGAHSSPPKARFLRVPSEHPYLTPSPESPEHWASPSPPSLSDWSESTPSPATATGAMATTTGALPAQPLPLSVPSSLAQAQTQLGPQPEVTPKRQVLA
Assay [20] in a line: small-molecule microarray binders of probe aEGFR, primary screen, biochemical, biotinylated probe, 635/667 nm fluorescence (AID 1097).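 Note: probe is a biotinylated anti-EGFR antibody binding compounds printed on slides; score combines fluorescence near 667 nm and signal to noise of each spot.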 The note with it: higher = more signal.

Sequence of Pro-neuregulin-1, membrane-bound isoform (Homo sapiens) (Q02297 whole entry, looked up, the tested form may be a part, canonical isoform): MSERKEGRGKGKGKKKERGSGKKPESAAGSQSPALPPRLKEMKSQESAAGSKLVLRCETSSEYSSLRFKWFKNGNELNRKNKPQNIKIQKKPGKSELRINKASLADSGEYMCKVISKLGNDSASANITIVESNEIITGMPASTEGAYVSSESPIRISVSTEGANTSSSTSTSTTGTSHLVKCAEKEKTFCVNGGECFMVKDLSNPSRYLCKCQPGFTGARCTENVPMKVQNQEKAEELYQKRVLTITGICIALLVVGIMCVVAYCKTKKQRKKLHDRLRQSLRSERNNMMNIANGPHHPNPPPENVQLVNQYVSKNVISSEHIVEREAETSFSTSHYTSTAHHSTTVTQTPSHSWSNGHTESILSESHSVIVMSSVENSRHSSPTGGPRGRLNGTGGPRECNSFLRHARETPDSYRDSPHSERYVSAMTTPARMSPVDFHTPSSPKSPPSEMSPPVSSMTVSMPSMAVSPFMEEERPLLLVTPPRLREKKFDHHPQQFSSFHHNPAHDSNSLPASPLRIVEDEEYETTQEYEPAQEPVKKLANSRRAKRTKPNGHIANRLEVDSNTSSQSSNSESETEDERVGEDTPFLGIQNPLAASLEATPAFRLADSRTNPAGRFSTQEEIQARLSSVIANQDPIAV

For the compound `COCCCNC(=O)[C@@]1(Sc2ccc(C)cc2)CC(=O)N(Cc2ccccc2)[C@@H]1c1ccc(CO)cc1`, the composite z-score was 0.178 in assay [1]; 0.685 in [2]; 0.0431 in assay [3]; 0.738 in assay [4]; -0.774 in [5]; 0.505 in assay [6]. The composite z-score is -0.233 in assay [7]; -0.217 in [9]; 0.0347 in [10]; 0.983 in assay [11]; 2.66 in [15]; -0.27 in assay [17]. The composite z-score in [18] was -0.408; in assay [19] it was -0.0703; in assay [20] it was 0.03. Also, the z-score in assay [8] was -1.53 (inactive); in [12] it was -0.0867 (inactive); in assay [13], 0.163 (inactive); in [14], -0.455 (inactive); in [16], -0.0977 (inactive).

`C=C(CCCC)C(=O)CC[C@H](OC(=O)c1ccccc1-c1ccccc1C(=O)O)c1ccc(CO)o1`: the composite z-score was -0.619 in [1]; 0.779 in [2]; -0.0206 in [3]; 1.16 in assay [4]; 0.455 in assay [5]; 0.606 in assay [6]. Besides, the composite z-score was 1.25 in assay [7]; 0.367 in assay [9]; -0.0994 in [10]; 1.55 in assay [11]; 1.99 in [15]; -0.132 in [17]. Moreover, the composite z-score in [18] was 1.35; in assay [19] it was 1.06; in assay [20], -0.065. Further, the z-score in assay [8] was -0.225 (inactive); in assay [12], -0.521 (inactive); in assay [13] it was 0.162 (inactive); in assay [14] it was 0.437 (inactive); in [16] it was 0.251 (inactive).

For `C=C[C@H](C)[C@H](O)c1ccc(OCCO)cc1`, the composite z-score is 0.254 in assay [1]; -0.716 in [2]; -0.243 in assay [3]; -1.14 in assay [4]; -2.21 in assay [5]; -0.758 in assay [6]. The composite z-score is -0.694 in assay [7]; -0.91 in [9]; -0.204 in assay [10]; -0.647 in assay [11]; -1.2 in [15]; 0.19 in [17]. Moreover, the composite z-score in [18] was -1.19; in assay [19], -1.11; in [20], -0.397. Besides, the z-score in [8] is 5.78 (inactive); in assay [12], 0.132 (inactive); in [13], -0.404 (inactive); in assay [14] it was -0.539 (inactive); in assay [16], 0.943 (inactive).

As to `C=CC[C@]1(C(=O)NCCN2CCOCC2)N=C(c2ccc(OCCCO)cc2)O[C@H]1c1ccccc1N=[N+]=[N-]`, the composite z-score in [1] amounted to 1.13; in [2] it was 0.562; in assay [3], 0.178; in [4], 0.32; in assay [5] it was 0.832; in [6] it was 1.56. The composite z-score stood at 1.14 in assay [7]; 1.08 in [9]; 0.176 in assay [10]; 1.58 in assay [11]; 3 in [15]; 0.432 in assay [17]. In addition, the composite z-score in assay [18] worked out at 0.0879; in assay [19], 0.991; in [20], 0.509. Moreover, the z-score is 1.98 (inactive) in assay [8]; -0.941 (inactive) in assay [12]; -1.41 (inactive) in assay [13]; -0.523 (inactive) in [14]; 1.74 (inactive) in assay [16].

Turning to `Cc1ccc(N2C(=O)c3ccccc3[C@@H](C(=O)NC(C)C)[C@@H]2c2ccc(CO)cc2)nc1`, the composite z-score in [1] was 0.675; in [2] it was -0.374; in [3], -0.0598; in assay [4] it was 0.079; in assay [5], -0.333; in assay [6], -0.318. In addition, the composite z-score in assay [7] was 1.27; in assay [9], -1.08; in assay [10] it was -0.0994; in assay [11] it was 0.528; in assay [15] it was 3.07; in assay [17], -0.0336. For the same compound, the composite z-score in assay [18] was -0.0751; in assay [19] it was -0.528; in assay [20], -0.115. The z-score in assay [8] is 0.822 (inactive); in [12], -1.14 (inactive); in [13], -0.958 (inactive); in [14], -1.62 (inactive); in assay [16], -0.113 (inactive).

The values above are taken from PubChem BioAssay.
